# Data from PubChem BioAssay.
# Activity calls are given as the source filed them.
# Tests used:
# [1] = system: Wnt5a (protein binding on small-molecule microarray); experiment: Wnt5a binders on small-molecule microarray, primary screen, biophysical, 635/667 nm fluorescence (AID 1142); settings: 635 nm fluorescence, higher = more signal;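 further: fluorescence read at 667 nm with signal to noise per printed feature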
# [2] = cell viability in Huh7 cells, primary screen, cytotoxicity control for HCV replication inhibitor project, CellTiter-Glo luminescence, basal, 48 h (AID 1143); settings: Huh7 HCV replicon, higher = more signal, called active from +8 up or from −8 down;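 further: Huh7 hepatoma cells carrying a hepatitis C replication reporter with no stimulus; test concentration not given here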
# [3] = CREB reporter modulators without forskolin, primary screen, cell-based, PC12, CRE-LacZ reporter, unstimulated (AID 1145); settings: no forskolin, luminescence, 4.5 h, higher = more signal, called active from +8 up or from −8 down
# [4] = CREB reporter modulators under forskolin, primary screen, cell-based, PC12, CRE-LacZ reporter, forskolin-stimulated (AID 1146); settings: luminescence, 4.5 h, higher = more signal, called active from +8 up or from −8 down;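 further: PC12 cells with 6xCRE LacZ reporter stimulated by forskolin 10 µM; beta-galactosidase reporter signal reflecting CREB driven transcription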
# [5] = target: Streptavidin (Streptomyces avidinii) (UniProt P22629); experiment: streptavidin binders on small-molecule microarray, primary screen, artefact control for SMM compound annotation, biophysical, 635/667 nm fluorescence (AID 1147); settings: streptavidin binding, higher = more signal;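 further: signal reflects streptavidin binding to arrayed compounds as a control protein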
# Chain of Streptavidin (Streptomyces avidinii) (P22629 whole entry, looked up): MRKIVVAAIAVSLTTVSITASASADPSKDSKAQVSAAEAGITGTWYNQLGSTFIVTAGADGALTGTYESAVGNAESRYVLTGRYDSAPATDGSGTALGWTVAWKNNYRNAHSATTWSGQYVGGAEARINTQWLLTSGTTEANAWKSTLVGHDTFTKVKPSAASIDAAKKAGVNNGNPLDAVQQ
# [6] = small-molecule binders of probe aInhba, primary screen, biochemical, small-molecule microarray, 635/667 nm fluorescence (AID 1148); settings: higher = more signal;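 further: score merges 667nm spot fluorescence with signal-to-noise for antibody binding to printed compounds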
# Torsin-1A (Homo sapiens) [7] = target: Torsin-1A (Homo sapiens) (UniProt O14656); experiment: torsin A binders from cell lysate, primary screen, small-molecule microarray, wild-type, 635/667 nm (AID 1149); settings: COS7 hTOR1A-WT lysate, 635 nm fluorescence, higher = more signal
# Chain of Torsin-1A (Homo sapiens) (O14656 whole entry, looked up): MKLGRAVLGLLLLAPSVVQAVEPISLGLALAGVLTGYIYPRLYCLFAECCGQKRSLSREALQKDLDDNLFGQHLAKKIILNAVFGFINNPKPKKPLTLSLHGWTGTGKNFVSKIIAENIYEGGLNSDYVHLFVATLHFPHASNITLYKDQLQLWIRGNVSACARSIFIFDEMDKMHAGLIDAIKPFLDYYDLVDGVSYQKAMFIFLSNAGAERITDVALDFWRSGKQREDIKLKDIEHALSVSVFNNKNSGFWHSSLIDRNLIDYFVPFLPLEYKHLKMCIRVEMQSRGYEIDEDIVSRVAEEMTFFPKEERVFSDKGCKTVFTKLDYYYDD
# Torsin-1A (Homo sapiens) [8] = target: Torsin-1A (Homo sapiens) (UniProt O14656); experiment: small-molecule binders of mutant TOR1A in lysate, primary screen, cell lysate, small-molecule microarray, COS7 lysate, 635/667 nm fluorescence (AID 1150); settings: COS7 hTOR1A mutant lysate, 635 nm fluorescence, higher = more signal;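 further: score pools 667 nm emission and signal to noise measuring lysate protein binding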
# [9] = system: Sonic hedgehog protein (Shh); experiment: small-molecule binders of Shh protein, primary screen, biochemical, small-molecule microarray, 635/667 nm fluorescence (AID 1151); settings: small-molecule microarray binding, 635 nm fluorescence; higher = more signal;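 further: Shh protein binding to compounds spotted on small-molecule microarray slides; score combines spot fluorescence intensity with signal-to-noise across triplicate slides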
# [10] = E. coli DRC41 culture turbidity changes, primary screen, E. coli filamentation inducer project, strain DRC41, OD650, 48 h (AID 1152);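 further: E. coli MC1000 strain DRC41 lacking acrAB efflux pump and sulA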; settings: E. coli DRC41 (acrAB sulA), higher = more signal, called active from +8 up or from −8 down
# [11] = small-molecule binders of probe aLefty1, primary screen, biochemical, small-molecule microarray, 635/667 nm fluorescence (AID 1153); settings: higher = more signal;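 further: score merges spot fluorescence with signal-to-noise ratio from the scanned slide images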
# [12] = PSAC antagonists in infected red cells, primary screen, cell-based, P. falciparum Indochina, OD700, 1 h (AID 1154); settings: P. falciparum Indochina infected RBC osmotic lysis, higher = more signal, called active from +8 up or from −8 down
# [13] = PSAC antagonists in infected red cells, primary screen, cell-based, P. falciparum Indochina, OD700, 2 h (AID 1155);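 further: lysis reports solute entry through the parasite surface anion channel PSAC; channel blockers reduce lysis of infected cells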; settings: P. falciparum Indochina infected erythrocytes, osmotic lysis OD700; higher = more signal, called active from +8 up or from −8 down
# [14] = osmotic lysis modulators in infected erythrocytes, primary screen, PSAC antagonist project, cell-based, P. falciparum Indochina, OD700, 3 h (AID 1156); settings: higher = more signal, called active from +8 up or from −8 down
# [15] = PSAC antagonists in infected red cells, primary screen, cell-based, P. falciparum Indochina, OD700, 18 h (AID 1157); settings: P. falciparum Indochina infected erythrocytes, osmotic lysis OD700, 18 h; higher = more signal, called active from +8 up or from −8 down
# [16] = modulators of S6 phosphorylation in cells, primary screen, cell-based, A549, cytoblot, luminescence, serum-stimulated (AID 1158); settings: A549 phospho-S6 cytoblot, 5 h, higher = more signal;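 further: serum-stimulated A549 lung adenocarcinoma cells; signal is phosphorylated S6 detected by cytoblot immunostaining with HRP secondary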
# [17] = target: NADPH oxidase 2 (Homo sapiens) (UniProt P04839); experiment: NOX2-dependent H2O2 signal modulators, primary screen, NOX inhibitor project, cell-based, HEK293-NOX2, PMA-stimulated, Amplex Red fluorescence (AID 1159); settings: 45 min, higher = more signal, called active from +8 up or from −8 down; further: test concentration not given here
# Chain of NADPH oxidase 2 (Homo sapiens) (P04839 whole entry, looked up): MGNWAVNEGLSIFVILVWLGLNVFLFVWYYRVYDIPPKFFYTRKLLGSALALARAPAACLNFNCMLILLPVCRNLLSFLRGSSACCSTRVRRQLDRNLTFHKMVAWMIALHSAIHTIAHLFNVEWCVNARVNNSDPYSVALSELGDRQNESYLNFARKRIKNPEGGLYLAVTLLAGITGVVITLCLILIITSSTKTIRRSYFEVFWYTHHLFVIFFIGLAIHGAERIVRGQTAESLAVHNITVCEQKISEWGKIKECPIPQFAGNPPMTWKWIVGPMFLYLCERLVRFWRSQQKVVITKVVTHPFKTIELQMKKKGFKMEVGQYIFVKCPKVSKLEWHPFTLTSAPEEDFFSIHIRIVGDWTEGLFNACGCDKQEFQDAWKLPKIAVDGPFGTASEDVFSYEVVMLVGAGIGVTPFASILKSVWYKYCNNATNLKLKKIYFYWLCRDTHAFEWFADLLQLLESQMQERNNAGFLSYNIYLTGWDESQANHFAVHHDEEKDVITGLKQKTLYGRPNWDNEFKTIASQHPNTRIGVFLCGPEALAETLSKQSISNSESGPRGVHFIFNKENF
# [18] = target: NADPH oxidase 4 (Homo sapiens) (UniProt Q9NPH5); experiment: NOX4-dependent H2O2 signal modulators, primary screen, NOX inhibitor project, cell-based, HEK293-NOX4, tetracycline-induced, Amplex Red fluorescence (AID 1160); settings: 45 min, higher = more signal, called active from +8 up or from −8 down
# Chain of NADPH oxidase 4 (Homo sapiens) (Q9NPH5 whole entry, looked up): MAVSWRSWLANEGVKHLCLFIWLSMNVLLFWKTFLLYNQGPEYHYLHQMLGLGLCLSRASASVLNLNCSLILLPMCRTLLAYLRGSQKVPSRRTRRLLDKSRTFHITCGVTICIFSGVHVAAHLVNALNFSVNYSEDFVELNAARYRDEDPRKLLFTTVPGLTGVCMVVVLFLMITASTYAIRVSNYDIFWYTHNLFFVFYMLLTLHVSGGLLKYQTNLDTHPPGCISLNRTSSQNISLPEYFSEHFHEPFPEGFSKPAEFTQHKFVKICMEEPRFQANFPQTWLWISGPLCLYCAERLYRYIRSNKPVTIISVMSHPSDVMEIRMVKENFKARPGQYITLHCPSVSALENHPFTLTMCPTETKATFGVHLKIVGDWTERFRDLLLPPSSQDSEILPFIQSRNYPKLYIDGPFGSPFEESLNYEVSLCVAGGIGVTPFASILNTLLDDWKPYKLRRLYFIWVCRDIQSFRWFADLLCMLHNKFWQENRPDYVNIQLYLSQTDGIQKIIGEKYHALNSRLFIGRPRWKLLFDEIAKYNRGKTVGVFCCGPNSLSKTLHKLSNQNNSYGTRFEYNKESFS
# [19] = target: NADPH oxidase 5 (Homo sapiens) (UniProt Q96PH1); experiment: NOX5-dependent H2O2 signal modulators, primary screen, NOX inhibitor project, cell-based, HEK293-NOX5, Amplex Red fluorescence (AID 1161); settings: HEK293-NOX5, ionomycin, 45 min, higher = more signal
# Chain of NADPH oxidase 5 (Homo sapiens) (Q96PH1 whole entry, looked up): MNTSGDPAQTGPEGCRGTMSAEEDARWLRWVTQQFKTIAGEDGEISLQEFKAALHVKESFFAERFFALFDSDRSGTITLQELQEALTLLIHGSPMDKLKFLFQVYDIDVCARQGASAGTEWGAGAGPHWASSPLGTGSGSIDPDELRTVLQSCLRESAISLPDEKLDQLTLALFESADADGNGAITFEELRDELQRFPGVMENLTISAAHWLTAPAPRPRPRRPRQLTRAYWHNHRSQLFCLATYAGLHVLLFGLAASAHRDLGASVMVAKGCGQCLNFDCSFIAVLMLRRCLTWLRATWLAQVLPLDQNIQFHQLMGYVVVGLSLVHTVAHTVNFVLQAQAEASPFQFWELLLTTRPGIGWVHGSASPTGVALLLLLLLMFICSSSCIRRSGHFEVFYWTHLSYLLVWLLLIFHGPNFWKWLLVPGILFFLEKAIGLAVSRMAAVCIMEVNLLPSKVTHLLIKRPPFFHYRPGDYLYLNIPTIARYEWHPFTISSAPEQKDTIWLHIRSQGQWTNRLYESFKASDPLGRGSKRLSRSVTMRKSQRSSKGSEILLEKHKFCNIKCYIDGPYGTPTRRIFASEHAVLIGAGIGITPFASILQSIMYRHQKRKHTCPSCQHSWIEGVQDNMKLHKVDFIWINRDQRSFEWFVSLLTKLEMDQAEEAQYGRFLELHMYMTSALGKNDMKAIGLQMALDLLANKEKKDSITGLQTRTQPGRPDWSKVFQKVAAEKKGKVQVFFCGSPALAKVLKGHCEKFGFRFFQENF
# [20] = A549 cell viability effects, profiling panel, calcein-AM fluorescence, 48 h, basal (AID 1162); settings: higher = more signal; further: test concentration not given here
SMILES,composite z-score [1],z-score [2],z-score [3],z-score [4],composite z-score [5],composite z-score [6],composite z-score (Torsin-1A (Homo sapiens) [7]),composite z-score (Torsin-1A (Homo sapiens) [8]),composite z-score [9],z-score [10],composite z-score [11],z-score [12],z-score [13],z-score [14],z-score [15],z-score [16],z-score [17],z-score [18],z-score [19],z-score [20]
CCOC(=O)C[C@H]1[C@H](OC(=O)Cc2ccc3c(c2)OCO3)[C@@H](NC(=O)c2ccc3ccccc3c2)c2cc(OCCCO)ccc2N1C(=O)c1ccc2ccccc2n1,0.0364,-2.81 (inactive),7.41 (inactive),-1.37 (inactive),0.398,0.219,0.0253,0.107,0.555,0.869 (inactive),0.169,11.8 (active),1.44 (inactive),-0.859 (inactive),0.0679 (inactive),1.49,0.0194 (inactive),-0.0398 (inactive),-3.84,3.85
COCCCNC(=O)[C@@]1(Cc2ccccc2CN=[N+]=[N-])COC(c2ccc(OCCCO)cc2)=N1,1.18,-3.41 (inactive),-0.94 (inactive),-2.58 (inactive),0.257,0.283,1.22,0.669,0.13,2.58 (inactive),0.961,26.7 (active),22 (active),3.17 (inactive),3.5 (inactive),0.989,-2.47 (inactive),-1.03 (inactive),-2.89,0.395
CCOC(=O)C[C@H]1[C@H](OC(=O)c2ccc(-c3ccccc3)cc2)[C@@H](NC(=O)C2CCCCC2)c2cc(OCCCO)ccc2N1C(=O)c1ccc2ccccc2n1,0.0447,-0.0226 (inactive),3.51 (inactive),-0.876 (inactive),0.391,0.0582,0.688,0.525,0.21,2.69 (inactive),0.0278,1.45 (inactive),-0.755 (inactive),-0.0072 (inactive),-1.16 (inactive),1.5,1.13 (inactive),1.3 (inactive),1.94,1.23
C=C(/C(=C/C[C@H](OC(=O)c1ccncc1)c1cccc(OCCO)c1)c1cc(C(=O)OC)ccc1OC)C(C)C,-0.158,-2.09 (inactive),8.57 (active),-0.669 (inactive),0.0287,-0.05,0.607,0.568,0.948,1.17 (inactive),-0.0984,10.2 (active),-0.289 (inactive),1.66 (inactive),-1.19 (inactive),0.402,1.62 (inactive),0.0371 (inactive),-1.71,0.396
CCCNC(=O)[C@@H]1c2ccccc2C(=O)N(Cc2cc(C(F)(F)F)cc(C(F)(F)F)c2)[C@H]1c1ccc(CO)cc1,0.311,-2.67 (inactive),0.649 (inactive),-1.13 (inactive),-0.555,-0.157,-0.0027,0.19,1,1.63 (inactive),0.233,3.17 (inactive),1.07 (inactive),-0.631 (inactive),0.77 (inactive),0.488,0.602 (inactive),-0.772 (inactive),0.69,1.16
Cc1ccc(S[C@]2(C(=O)NCC(C)C)CC(=O)N(C(C)C)[C@@H]2c2ccc(CO)cc2)cc1,0.114,-4.95 (inactive),0.182 (inactive),-0.838 (inactive),-1.13,0.0464,0.234,0.0167,-0.305,2.67 (inactive),-0.191,1.73 (inactive),-0.147 (inactive),-0.651 (inactive),-1.54 (inactive),3.27,0.827 (inactive),-0.881 (inactive),0.137,-0.0169
CC(C)C(CO)N1C(=O)[C@@H]2C3C(=O)OCCC/C=C\[C@H]3OC23C=CCN(C(C)C)C(=O)[C@@H]13 (stereo not given in full),-0.0608,0.303 (inactive),0.333 (inactive),-1.18 (inactive),-0.643,0.0228,0.286,0.703,0.321,2.21 (inactive),-0.142,-0.0173 (inactive),-0.96 (inactive),-0.677 (inactive),-1.36 (inactive),0.225,0.914 (inactive),0.527 (inactive),1.56,0.136
NC(=O)NCC#Cc1ccc2c(c1)[C@]1(C(=O)N2)[C@H](c2ccc(OCCO)cc2)N2[C@H](c3ccccc3)[C@H](c3ccccc3)OC(=O)[C@H]2[C@@H]1C(=O)Nc1nc2ccccc2s1,0.151,-0.0246 (inactive),-0.0246 (inactive),0.625 (inactive),0.453,0.0253,-0.033,0.254,0.0186,2 (inactive),0.122,2.5 (inactive),2.06 (inactive),1.53 (inactive),1.33 (inactive),-0.199,1.43 (inactive),0.57 (inactive),1.16,0.0942
O=C(NO)[C@]1(Cc2ccccc2)N=C(c2ccc(OCCCO)cc2)O[C@@H]1c1ccccc1,-0.229,-1.7 (inactive),3.01 (inactive),-1.91 (inactive),-0.585,-0.0782,-0.427,0.411,-0.351,3.88 (inactive),0.0278,15 (active),0.971 (inactive),-0.479 (inactive),-0.21 (inactive),2.81,0.709 (inactive),0.551 (inactive),2.06,1.86
CCN(CC)c1ccc(N2CC=CC34O[C@@H]5C=CCOC(=O)[C@@H]5[C@H]3C(=O)N(C(C)CO)[C@@H]4C2=O)cc1 (stereo not given in full),-0.701,-0.269 (inactive),0.195 (inactive),0.188 (inactive),-1.27,-0.123,-1.08,-0.641,-0.903,1.55 (inactive),0.121,0.0295 (inactive),0.447 (inactive),0.976 (inactive),0.255 (inactive),-0.153,0.126 (inactive),0.197 (inactive),0.871,0.271
CC(C)(C)OC(=O)CC[C@]1(C(=O)NCc2ccccc2)COC(c2ccc(OCCCO)cc2)=N1,0.433,-1.47 (inactive),1.7 (inactive),-1.32 (inactive),0.74,-0.0308,-0.208,1.11,-0.743,2.02 (inactive),0.0738,18.7 (active),1.92 (inactive),1.99 (inactive),-1.39 (inactive),0.719,0.117 (inactive),0.804 (inactive),-1.01,0.661
COC(=O)C1=CC(c2ccc(CO)cc2)=CC(C2CC2)N(C)C=C1C(=O)OC (stereo not given),0.138,-3.85 (inactive),-0.195 (inactive),-1.75 (inactive),0.226,0.203,-0.017,1.04,-0.154,2.75 (inactive),0.223,7.02 (inactive),0.548 (inactive),-2.7 (inactive),-0.382 (inactive),3.99,-1.7 (inactive),-0.0178 (inactive),-1.69,0.981
C=CCN1C(=O)[C@]2(O[C@H](CCn3cc([C@H](O)c4ccccc4)nn3)[C@@H]([Si](C)(C)c3ccc(OC)cc3)[C@@H]2C)c2cc(N3CCOC3=O)ccc21,-0.185,-5.33 (inactive),2.8 (inactive),-2.35 (inactive),-0.0082,-0.224,0.772,0.76,-0.429,1.46 (inactive),-0.417,4.38 (inactive),-0.527 (inactive),1.03 (inactive),-1.58 (inactive),0.348,-0.122 (inactive),1.61 (inactive),-2.66,0.0522
C=CC[C@@]1(C(=O)NCc2ccccc2)N=C(c2ccc(OCCCO)cc2)O[C@@H]1c1ccccc1,0.102,-4.6 (inactive),-0.16 (inactive),-1.56 (inactive),0.344,0.0582,0.161,0.551,-0.435,2.48 (inactive),0.399,24.4 (active),11.3 (active),2.34 (inactive),0.546 (inactive),1.46,-0.189 (inactive),0.956 (inactive),-1.14,-0.506
COc1ccc([Si](C)(C)[C@H]2[C@H](CC(=O)N(CCO)Cc3ccccc3)O[C@@]3(C(=O)N(Cc4cccc(N5C(=O)COc6ccccc65)c4)c4ccccc43)[C@@H]2C)cc1,0.223,-3.26 (inactive),2.61 (inactive),-1.58 (inactive),0.224,0.0566,0.275,0.493,2.03,2.01 (inactive),0.0437,12.7 (active),2.77 (inactive),0.144 (inactive),1.28 (inactive),0.721,0.0235 (inactive),0.789 (inactive),2.17,0.0715
CC(C)C(=C=CC[C@H](O)c1ccc(OCCO)cc1)C[C@H](O)COCc1ccccc1,0.317,-3.34 (inactive),12.1 (active),-0.14 (inactive),0.192,-0.0986,1.11,1.42,1.96,0.811 (inactive),0.0751,20.1 (active),4.54 (inactive),1.7 (inactive),0.923 (inactive),-0.474,-0.557 (inactive),-0.142 (inactive),-1.87,0.153
O=C1c2ccccc2[C@](Cc2ccccc2I)(C(=O)O)[C@H](c2ccc(CO)cc2)N1Cc1ccccc1Cl,0.0716,-1.86 (inactive),-0.0888 (inactive),-0.873 (inactive),0.414,0.112,0.252,1.01,0.0948,1.76 (inactive),0.122,4.07 (inactive),-0.442 (inactive),0.477 (inactive),-1.07 (inactive),1.21,1.35 (inactive),0.57 (inactive),2.39,1.32
